Measurements taken from a collection of fitness landscapes (doi:10.1016/j.celrep.2020.107928).
In all, about 81,000 sequences were measured (“one-hybrid fitness for binding NBS DNA”: median about -0.1, highest 2% from about 0.36 on). Shown is part of a subset that was picked to be rich in the highest values.

B1: Caulobacter ParB omega fusion; a variant is named by its letters at X, in order, B8GW30 (parent)
chain: MESVVVGEPGMSEGRRGLGRGLSALLGEVDAAPAQAPGEQLGGSREAPIEILQRNPDQPRRTFREEDLEDLSNSIREKGVLQPILVRPSPDTAGEYQIVAGERAWRAAQRAGLKTVPIMVRELDDLAVLEIGIIENVQRADLNVLEEALSYKVLMEKFERTQENIAQTIGKSXSHVANXMRLLXLPDEVQSYLVSGELTAXHARAIAAAADPVALAKQIIEGGLSVRETEALARKAPNLSAGKSKGGRPPRVKDTDTQALESDLSSVLGLDVSIDHRGSTGTLTITYATLEQLDDLCNRLTRGI

Variants of: B1
Test: one-hybrid fitness for binding NBS DNA (the Noc-binding site; scaled: cognate 1, non-cognate 0); higher = stronger binding
Settings: with NBS DNA site
In short: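 Selection: bacterial one-hybrid in E. coli USO, HIS3 reporter with the site 19 bp from the promoter, 48 hours at 37°C on M9-minus-histidine plus 0.1 mM IPTG and 5 mM 3-AT. Libraries were Caulobacter ParB with four randomised specificity codons, sequenced on Illumina before and after selection. Fitness is the rescaled log change in variant-to-wild-type read ratio, anchored to the cognate and non-cognate sites.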

Variant | one-hybrid fitness for binding NBS DNA
AGTH | ≤ 0.2
MNRA | ≤ 0.2
FAPL | ≤ 0.2
KVYR | ≤ 0.2
IVTS | ≤ 0.2
MDCS | ≤ 0.2
CHRG | ≤ 0.2
PCMS | ≤ 0.2
KLNI | ≤ 0.2
PANI | ≤ 0.2
HTQS | ≤ 0.2
DLLT | ≤ 0.2
QMRQ | 0.437
QKSQ | ≤ 0.2
QKNQ | 0.245
QKRQ | 0.415
QMLQ | ≤ 0.2
QMSQ | 0.242
WNMG | ≤ 0.2
PCVV | ≤ 0.2
QGRA | ≤ 0.2
TPPQ | ≤ 0.2
QTAG | ≤ 0.2

Variant | one-hybrid fitness for binding NBS DNA
QTAT | 0.595
QTFC | ≤ 0.2
QTAF | ≤ 0.2
QTFM | ≤ 0.2
QTFT | 0.515
MPRS | ≤ 0.2
QVPV | ≤ 0.2
YMPV | ≤ 0.2
QSQA | 0.248
QHQA | 0.315
QRQA | 0.611
QAQA | 0.252
QPQA | ≤ 0.2
QCQA | 0.372
RCSR | 0.527
RSSN | ≤ 0.2
RSSH | ≤ 0.2
RPSR | ≤ 0.2
RFSR | 0.248
RSSR | 0.437
CVPS | ≤ 0.2
VSVV | ≤ 0.2
PVFF | ≤ 0.2

Variant | one-hybrid fitness for binding NBS DNA
GQRG | ≤ 0.2
KCKA | ≤ 0.2
KRNA | 0.384
KRYA | 0.313
KRFA | 0.277
KRRA | 0.524
KRKA | 0.552
KRVA | ≤ 0.2
KRDA | ≤ 0.2
KCNA | ≤ 0.2
QDQP | ≤ 0.2
VKIM | ≤ 0.2
TAPS | ≤ 0.2
DPGG | ≤ 0.2
TPCF | ≤ 0.2
YQMR | ≤ 0.2
QSYH | ≤ 0.2
QCYH | 0.257
QSRH | 0.535
QPRH | ≤ 0.2
QSRP | 0.242
QCRH | 0.693
HHWC | ≤ 0.2

Variant | one-hybrid fitness for binding NBS DNA
RCYR | 0.518
RSIR | 0.207
RSPR | ≤ 0.2
RPRR | ≤ 0.2
RDRR | ≤ 0.2
RCRR | 0.77
RFYR | ≤ 0.2
RPYR | ≤ 0.2
RFRR | 0.486
RFDR | ≤ 0.2
RCDR | 0.255
RSYR | 0.381
RPCV | ≤ 0.2
MHMS | ≤ 0.2
FEYF | ≤ 0.2
SDMT | ≤ 0.2
MIYS | ≤ 0.2
TKTV | ≤ 0.2
PMHR | ≤ 0.2
LLCI | ≤ 0.2
RSRP | ≤ 0.2
RSRR | 0.664
QQPL | ≤ 0.2

Variant | one-hybrid fitness for binding NBS DNA
PLCI | ≤ 0.2
GLAR | ≤ 0.2
HQST | ≤ 0.2
TWRR | ≤ 0.2
QYGC | ≤ 0.2
QYPR | 0.27
QYLS | 0.256
QYLP | ≤ 0.2
QYNT | 0.488
QYGK | ≤ 0.2
QYNP | ≤ 0.2
QYIR | 0.346
QYGT | 0.421
QYDT | 0.272
QYYR | 0.466
QYLR | 0.436
NGTR | ≤ 0.2
DDKT | ≤ 0.2
MCAC | ≤ 0.2
HSLM | ≤ 0.2
FAHM | ≤ 0.2
KQAV | ≤ 0.2
DLQG | ≤ 0.2

Variant | one-hybrid fitness for binding NBS DNA
QYCR | 0.462
QYCN | ≤ 0.2
QYHS | 0.417
QYGM | ≤ 0.2
QYGR | 0.553
QYRR | 0.979
QYGG | ≤ 0.2
QYHN | ≤ 0.2
QYHP | ≤ 0.2
QYRF | 0.248
QYER | 0.31
QYCS | 0.301
WNEY | ≤ 0.2
VWCR | ≤ 0.2
ATSP | ≤ 0.2
GRTC | ≤ 0.2
VDLS | ≤ 0.2
QYDS | 0.203
